Results filed as inconclusive are left out. A call without a number means that no potency is given here. Active and inactive are the calls of the source. Unless noted, the call rests on the fitted dose curve; in most records, active means well fitted curve in the direction sought with a large enough effect in the repeat runs; inconclusive means weak or mixed curves; inactive means no such curve, though single readings can be large; an effect the other way counts as inactive or inconclusive.
Columns and labels:
[1] = qHTS assay to identify small molecule agonists of the peroxisome proliferator-activated receptor delta (PPARd) signaling pathway - cell viability counter screen (AID 743211); further: nearly all actives have a fitted effect of over 55% in size; further: potency means the concentration at half of the fitted maximal effect
Procedure, shortened: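 Counter screen for cytotoxicity run in parallel with the PPARd reporter screen. Beta-lactamase reporter HEK293H cells exposed to compounds 17 h; ATP-based CellTiter-Glo luminescence quantified viability.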

[2] = biological target: Peroxisome proliferator-activated receptor delta (Homo sapiens) (UniProt Q03181); test: qHTS assay to identify small molecule agonists of the peroxisome proliferator-activated receptor delta (PPARd) signaling pathway (AID 743212; calls by dose curve)
Peroxisome proliferator-activated receptor delta (Homo sapiens), sequence (Q03181 whole entry, looked up): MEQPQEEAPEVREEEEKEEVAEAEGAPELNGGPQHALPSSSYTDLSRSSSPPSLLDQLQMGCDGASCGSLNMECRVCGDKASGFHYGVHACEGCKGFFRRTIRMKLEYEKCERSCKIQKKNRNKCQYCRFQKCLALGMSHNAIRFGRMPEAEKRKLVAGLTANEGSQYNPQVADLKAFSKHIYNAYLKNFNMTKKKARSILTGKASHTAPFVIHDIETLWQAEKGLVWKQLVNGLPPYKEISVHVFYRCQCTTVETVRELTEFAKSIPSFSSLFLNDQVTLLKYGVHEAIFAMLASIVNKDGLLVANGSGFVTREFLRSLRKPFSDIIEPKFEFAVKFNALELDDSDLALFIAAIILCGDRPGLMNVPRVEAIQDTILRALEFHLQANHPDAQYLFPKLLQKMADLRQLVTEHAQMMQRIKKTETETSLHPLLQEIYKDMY
Procedure, shortened: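 GeneBLAzer PPARd UAS-bla HEK293H cells (beta-lactamase reporter under UAS control), plated and rested 5 h at 37 C, then exposed to compounds in DMSO at 37 C; LiveBLAzer B/G FRET substrate added, 2 h room temperature, fluorescence read.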

[3] = qHTS assay to identify small molecule antagonists of the peroxisome proliferator-activated receptor delta (PPARd) signaling pathway - cell viability counter screen (AID 743213); further: nearly all actives have a fitted effect of over 50% in size; further: potency means the concentration at half of the fitted maximal effect
Procedure, shortened: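 Viability counter-screen, qHTS format: PPARd-bla HEK293H, L165041 300 nM final, 17 h compound exposure at 37 C, CellTiter-Glo luminescence after 30 min RT.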

[4] = biological target: Peroxisome proliferator-activated receptor delta (Homo sapiens) (UniProt Q03181); test: qHTS assay to identify small molecule antagonists of the peroxisome proliferator-activated receptor delta (PPARd) signaling pathway (AID 743215; active means well fitted inhibition curve with a large enough effect in the signal ratio in the repeat runs, not every such curve was filed as active; the % refers to the signal ratio;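 further: cells stimulated with agonist L165041 at 300 nM final during compound exposure; series mostly up to about 62 µM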)
Procedure, shortened: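 PPARd-bla HEK293H cells (UAS-bla reporter) preincubated 5 h, then given compound plus 300 nM final L165041 agonist for 17 h at 37 C. Beta-lactamase activity read by LiveBLAzer B/G FRET substrate fluorescence after 2 h at room temperature.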

[5] = biological target: Bile acid receptor (Homo sapiens) (UniProt Q96RI1); test: qHTS assay to identify small molecule antagonists of the farnesoid-X-receptor (FXR) signaling pathway (AID 743217; active means well fitted inhibition curve with a large enough effect in the signal ratio in the repeat runs, not every such curve was filed as active; the % refers to the signal ratio; further: potency means the concentration at half of the fitted maximal effect)
Bile acid receptor (Homo sapiens), sequence (Q96RI1 whole entry, looked up): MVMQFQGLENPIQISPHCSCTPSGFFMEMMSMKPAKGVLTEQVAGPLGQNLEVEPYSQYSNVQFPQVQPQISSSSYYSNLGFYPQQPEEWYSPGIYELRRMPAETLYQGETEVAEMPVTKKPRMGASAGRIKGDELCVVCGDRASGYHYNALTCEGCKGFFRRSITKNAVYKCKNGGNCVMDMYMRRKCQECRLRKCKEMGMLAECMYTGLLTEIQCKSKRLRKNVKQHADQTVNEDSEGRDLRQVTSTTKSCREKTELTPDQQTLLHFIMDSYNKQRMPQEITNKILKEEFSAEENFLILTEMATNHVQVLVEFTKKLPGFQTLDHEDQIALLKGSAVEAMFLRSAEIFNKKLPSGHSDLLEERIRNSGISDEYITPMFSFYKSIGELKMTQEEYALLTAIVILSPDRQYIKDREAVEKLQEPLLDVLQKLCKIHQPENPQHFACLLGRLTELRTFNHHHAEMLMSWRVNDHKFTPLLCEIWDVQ
Procedure, shortened: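 FXR-UAS-bla HEK 293T cells (beta-lactamase reporter) given compound plus chenodeoxycholic acid (50 uM final), 16 h at 37C. LiveBLAzer B/G FRET substrate added for 2 h at room temperature; fluorescence read.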

[6] = qHTS assay to identify small molecule agonists of the farnesoid-X-receptor (FXR) signaling pathway - cell viability counter screen (AID 743218); further: nearly all actives have a fitted effect of over 45% in size; further: potency means the concentration at half of the fitted maximal effect
Procedure, shortened: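 FXR-UAS-bla HEK 293T cells exposed to compounds for 16 h at 37C. Cytotoxicity read in the same wells by CellTiter-Glo luminescence after 30 min at room temperature, following the beta-lactamase FRET read.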

[7] = biological target: Bile acid receptor (Homo sapiens) (UniProt Q96RI1); test: qHTS assay to identify small molecule agonists of the farnesoid-X-receptor (FXR) signaling pathway (AID 743220; active means well fitted activation curve with a large enough effect in the signal ratio in the repeat runs, not every such curve was filed as active; the % refers to the signal ratio)
Procedure, shortened: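 Beta-lactamase reporter under UAS control in GeneBLAzer FXR HEK 293T cells (5000/well) measured with LiveBLAzer FRET substrate after 2 h at room temperature. Compound exposure lasted 16 h at 37C.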

[8] = qHTS assay to identify small molecule antagonists of the farnesoid-X-receptor (FXR) signaling pathway - cell viability counter screen (AID 743221; active means well fitted cell-killing curve with a large enough effect in the repeat runs, not every such curve was filed as active; further: nearly all actives have a fitted effect of over 50% in size)
Procedure, shortened: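 Multiplexed counter screen: viability of FXR-bla HEK 293T cells under agonist stimulation by chenodeoxycholic acid (50 uM, final) and test compound for 16 h at 37 C, measured by CellTiter-Glo luminescence in the reporter wells.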

[9] = biological target: Vitamin D3 receptor (Homo sapiens) (UniProt P11473); test: qHTS assay to identify small molecule agonists of the vitamin D receptor (VDR) signaling pathway (AID 743222; calls by dose curve)
Vitamin D3 receptor (Homo sapiens), sequence (P11473 whole entry, looked up): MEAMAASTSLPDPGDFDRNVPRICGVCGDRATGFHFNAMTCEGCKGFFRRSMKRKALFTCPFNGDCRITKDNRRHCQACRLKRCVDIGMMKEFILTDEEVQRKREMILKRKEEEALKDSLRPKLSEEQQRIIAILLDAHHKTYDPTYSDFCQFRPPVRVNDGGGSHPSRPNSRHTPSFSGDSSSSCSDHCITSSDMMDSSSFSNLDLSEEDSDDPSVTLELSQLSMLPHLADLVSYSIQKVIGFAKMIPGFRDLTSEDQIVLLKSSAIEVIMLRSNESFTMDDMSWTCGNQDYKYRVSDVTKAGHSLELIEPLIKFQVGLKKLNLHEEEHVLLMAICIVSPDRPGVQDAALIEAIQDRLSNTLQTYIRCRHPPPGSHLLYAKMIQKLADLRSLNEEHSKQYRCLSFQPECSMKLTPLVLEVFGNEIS
Procedure, shortened: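 VDR-bla cells plated 4 h at 37 C, then exposed to compounds for 16 h at 37 C. Beta-lactamase reporter activity measured by fluorescence after 2 h room-temperature loading with LiveBLAzer B/G FRET substrate.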

[10] = biological target: Vitamin D3 receptor (Homo sapiens) (UniProt P11473); test: qHTS assay to identify small molecule antagonists of the vitamin D receptor (VDR) signaling pathway (AID 743223; active means well fitted inhibition curve with a large enough effect in the signal ratio in the repeat runs, not every such curve was filed as active; the % refers to the signal ratio)
Procedure, shortened: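 Cells carrying a VDR-driven beta-lactamase reporter (VDR-bla) were co-treated with compound and 3 nM final 1alpha,25-dihydroxyvitamin D3 for 16 h at 37C; reporter activity was measured as FRET substrate fluorescence after 2 h at room temperature.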

[11] = qHTS assay to identify small molecule agonists of the vitamin D receptor (VDR) signaling pathway - cell viability counter screen (AID 743224); further: series mostly up to about 63 µM; nearly all actives have a fitted effect of over 50% in size
Procedure, shortened: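 VDR-bla cells, 4 h after plating, exposed to compounds for 16 h at 37C; viability then read in the same wells as CellTiter-Glo luminescence after 30 min at room temperature, following the bla FRET read.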

[12] = qHTS assay to identify small molecule antagonists of the vitamin D receptor (VDR) signaling pathway - cell viability counter screen (AID 743225); further: nearly all actives have a fitted effect of over 50% in size
Procedure, shortened: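 HEK293T VDR-bla; cpd + 1a,25-(OH)2D3 3 nM final, 16 h 37C/5% CO2; B/G FRET substrate 2 h RT; then CellTiter-Glo 30 min RT, luminescence.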

[13] = qHTS assay to identify small molecule agonists of the NFkB signaling pathway (AID 1159509; active means well fitted curve in the direction sought with a large enough effect in the signal ratio in the repeat runs, not every such curve was filed as active; the % refers to the signal ratio; further: series mostly up to about 61 µM)
Procedure, shortened: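 After overnight attachment, reporter cells received test compounds, DMSO or positive controls and were incubated 5 hr at 37 C. FRET substrate was then added for 1.5 hr at room temperature before dual-emission fluorescence reading.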

[14] = qHTS assay to identify small molecule agonists of the NFkB signaling pathway - cell viability counter screen (AID 1159515; calls by dose curve; further: series mostly up to about 61 µM; nearly all actives have a fitted effect of over 55% in size)
Procedure, shortened: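 NFkB-bla ME-180 cells, 2,000/well, plated overnight at 37 C; compound added for 5 hr at 37 C. Viability read in the same wells as the bla reporter, by CellTiter-Glo luminescence after 30 min at room temperature.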

[15] = qHTS assay to identify small molecule agonists of the endoplasmic reticulum stress response signaling pathway (AID 1159516; active means well fitted activation curve with a large enough effect in the signal ratio in the repeat runs, not every such curve was filed as active; the % refers to the signal ratio)
Procedure, shortened: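 CellSensor ESRE-bla HeLa cells, 1,500 per well, plated overnight, then exposed to compounds for 5 hr at 37 C. Beta-lactamase reporter read with LiveBLAzer B/G FRET substrate after 2 hr at room temperature, 405 nm excitation, 460 and 530 nm emission.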

[16] = qHTS assay to identify small molecule antagonists of the retinoid-related orphan receptor gamma (ROR-gamma) signaling pathway - cell viability counter screen (AID 1159520); further: nearly all actives have a fitted effect of over 50% in size
Procedure, shortened: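 Tet-on ROR gamma CHO cells (1,000/well) were plated 4 hr, given compounds in DMSO for 2 hr at 37 C, then induced with 1 uM final doxycycline for 16 hr. Viability was read as ATP by CellTiter-Glo luminescence after 30 min.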

[17] = biological target: Nuclear receptor ROR-gamma (Homo sapiens) (UniProt P51449); test: qHTS assay to identify small molecule antagonists of the retinoid-related orphan receptor gamma (ROR-gamma) signaling pathway (AID 1159521)
Procedure, shortened: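 Cells were plated, rested 4 h at 37 C, exposed to compounds for 2 h, then given 1 uM final doxycycline hyclate to induce RORγ expression. After 16 h, ONE-Glo luminescence from the ROR response element reporter was measured.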

[18] = qHTS assay to identify small molecule agonists of the AP-1 signaling pathway - cell viability counter screen (AID 1159525; calls by dose curve; further: nearly all actives have a fitted effect of over 55% in size)
Procedure, shortened: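 ME-180 AP-1-bla, 2500 cells/well, Opti-MEM + 0.5% dialyzed FBS; overnight 37 °C; cpd 15-pt titration, 5 h 37 °C; CellTiter-Glo 30 min RT; luminescence read; normalised to TOAB and DMSO controls.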

[19] = qHTS assay to identify small molecule agonists of the AP-1 signaling pathway (AID 1159526; calls by dose curve)
[20] = qHTS assay to identify small molecule agonists of the endoplasmic reticulum stress response signaling pathway - cell viability counter screen (AID 1159517; calls by dose curve)
Procedure, shortened: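 Luminescence readout: CellTiter-Glo, 30 min RT, same wells as the ESRE-bla reporter read. HeLa ESRE-bla, 1,500 cells/well, o/n 37 C; cpd 5 hr 37 C/5% CO2.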

SMILES | Potency [1] | outcome [2] | Potency [3] | Potency [4] | Potency [5] | Potency [6] | outcome [7] | Potency [8] | outcome [9] | outcome [10] | Potency [11] | Potency [12] | outcome [13] | Potency [14] | outcome [15] | Potency [16] | Potency [17] | Potency [18] | outcome [19] | Potency [20]
CCCCN=C=O | inactive | inactive | inactive | inactive | inactive | inactive | inactive | inactive | inactive | inactive | inactive | inactive | inactive | inactive | inactive | inactive | inactive | inactive | inactive | 
CCc1ccc(C(=O)NN(C(=O)c2cc(C)cc(C)c2)C(C)(C)C)cc1 | inactive |  | inactive | inactive | 54.9 µM (active) |  |  | inactive | inactive |  | inactive |  | inactive | inactive | inactive | inactive |  | inactive | inactive | inactive
CC(Cl)C(C)Cl (stereo unspecified) | inactive | inactive | inactive | inactive | inactive | inactive | inactive | inactive |  |  | inactive | inactive | inactive | inactive | inactive | inactive | inactive | inactive | inactive | 
NC(=O)CI |  |  | inactive |  |  | inactive |  |  | inactive | inactive | inactive |  | inactive | inactive | inactive |  |  | inactive |  | inactive
Cl/C=C\C[N+]12CN3CN(CN(C3)C1)C2 | inactive |  | inactive |  | inactive | inactive | inactive | inactive |  |  | inactive | inactive | inactive | inactive | inactive |  | inactive | inactive | inactive | inactive
CCCCCCCCOC(=O)c1ccc(C(=O)OCCCCCCCC)c(C(=O)OCCCCCCCC)c1 | inactive | inactive | inactive | inactive | inactive | inactive | inactive |  |  |  | inactive |  | inactive | inactive | inactive | inactive |  | inactive | inactive | inactive
CCCCc1c(C)nc(NCC)nc1OS(=O)(=O)N(C)C |  | inactive | inactive | inactive |  | inactive |  | inactive | inactive |  | inactive | inactive | inactive | inactive | inactive | inactive |  | inactive | inactive | inactive
COCC(C)N(C(=O)CCl)c1c(C)csc1C (stereo unspecified) | inactive |  |  |  | inactive | inactive | inactive |  |  |  |  | inactive | inactive | inactive | inactive | inactive |  | inactive |  | inactive
CCCC(Cn1cncn1)c1ccc(Cl)cc1Cl (stereo unspecified) |  |  | inactive | inactive |  | inactive | inactive | inactive |  |  | inactive | inactive | inactive | inactive | inactive |  |  | inactive |  | inactive
Cl/C=C\Cl | inactive | inactive | inactive | inactive |  | inactive |  | inactive | inactive |  | inactive | inactive | inactive | inactive | inactive | inactive | inactive | inactive | inactive | 
ClCCCCBr | inactive | inactive | inactive | inactive | inactive | inactive | inactive | inactive | inactive |  | inactive | inactive | inactive | inactive | inactive | inactive | inactive | inactive | inactive | 
CCOS(C)(=O)=O | inactive | inactive | inactive | inactive | inactive |  | inactive | inactive | inactive |  | inactive | inactive | inactive | inactive | inactive | inactive |  | inactive | inactive | inactive
CCCN(CCCl)c1c([N+](=O)[O-])cc(C(F)(F)F)cc1[N+](=O)[O-] |  | inactive | inactive |  | inactive | inactive | inactive | inactive |  | inactive |  | inactive | inactive | inactive | inactive |  | inactive |  |  | inactive
CN1C[C@H](CNC(=O)OCc2ccccc2)C[C@@H]2c3cccc4c3c(cn4C)C[C@H]21 | 26.6 µM (active) |  | 13.3 µM (active) |  |  | 13.3 µM (active) |  |  |  |  | inactive | inactive | inactive | inactive | inactive | inactive |  | inactive |  | inactive
CCO[C@H]1O[C@@H]2OC3(C)CC[C@H]4[C@H](C)CC[C@@H]([C@H]1C)[C@@]24OO3 | inactive | inactive | inactive |  | inactive | inactive | inactive | inactive | inactive | inactive | inactive | inactive | inactive | inactive | inactive | inactive |  | inactive |  | inactive
Nc1nc(N)nc(N)n1 | inactive | inactive | inactive | inactive | inactive | inactive | inactive | inactive |  | inactive | inactive | inactive | inactive | inactive | inactive | inactive | inactive | inactive | inactive | 
CC1CC(CC2CCC(N)C(C)C2)CCC1N (stereo unspecified) | inactive |  |  | inactive |  |  |  |  |  |  | inactive |  | inactive | inactive | inactive | inactive | inactive | inactive |  | 
CC(=O)CCC(C)=O |  | inactive | inactive |  |  | inactive |  |  | inactive | inactive | inactive | inactive | inactive | inactive | inactive | inactive | inactive | inactive | inactive | 
ClCc1ccccc1 |  |  | inactive | inactive |  | inactive |  | inactive | inactive | inactive | inactive | inactive | inactive | inactive | inactive | inactive | inactive | inactive | inactive | 
